The supplement of paper PMC6992640
Counter-ions that a name gives are not always drawn. ± gives the standard deviation of the averaged measurements.

Key:
Assay in all cases: cell viability (% of vehicle); higher = less cytotoxic
Settings in all cases: 10 µM; 72 h
HCI01 = system: HCI01 (cells of a triple-negative basal-like breast cancer xenograft)
HCI03 = system: HCI03 (cells of an ER-positive luminal breast cancer xenograft)
HCI09 = system: HCI09 (cells of a triple-negative luminal androgen receptor type breast cancer xenograft)
HCI11 = system: HCI11 (cells of an ER-positive luminal breast cancer xenograft)
HCI13 = system: HCI13 (cells of an ER-positive luminal breast cancer xenograft)
HCI16 = system: HCI16 (cells of a triple-negative basal-like breast cancer xenograft)
UCD52 = system: UCD52 (cells of a triple-negative basal-like breast cancer xenograft)
WHIM2 = system: WHIM2 (cells of a triple-negative basal-like breast cancer xenograft)
WHIM30 = system: WHIM30 (cells of a triple-negative basal-like breast cancer xenograft)
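Also: PDX cells carrying CMV promoter-driven luciferase, viability read as total photon flux per second by IVIS imaging following D-luciferin, vehicle control 0.1% DMSO.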

SMILES	cell viability (HCI01)	cell viability (HCI03)	cell viability (HCI09)	cell viability (HCI11)	cell viability (HCI13)	cell viability (HCI16)	cell viability (UCD52)	cell viability (WHIM2)	cell viability (WHIM30)
CCCNCC(O)COc1ccccc1C(=O)CCc1ccccc1.Cl (stereo unspecified) [Propafenone HCl]	90.3 ± 6.7	119	96 ± 14	87.2	95.3 ± 7	101	76.9 ± 7.8	86.9 ± 20	115 ± 6.6
CNC(=O)CN(CCN(CCN(CC(=O)[O-])CC(=O)NC)CC(=O)[O-])CC(=O)[O-].O.[Gd+3] [Gadodiamide]	99.5 ± 27	111	99 ± 15	90.1	83.6 ± 8.9	112	104 ± 7.4	92.5 ± 29	94.5 ± 5.2
Nc1nc(N)c2nc(-c3ccccc3)c(N)nc2n1 [Triamterene]	105 ± 25	148	116 ± 17	109	120 ± 12	138	123 ± 28	94.5 ± 15	122 ± 17
C=CC[C@@H]1/C=C(\C)C[C@H](C)C[C@H](OC)[C@H]2O[C@@](O)(C(=O)C(=O)N3CCCC[C@H]3C(=O)O[C@H](/C(C)=C/[C@@H]3CC[C@@H](O)[C@H](OC)C3)[C@H](C)[C@@H](O)CC1=O)[C@H](C)C[C@@H]2OC [Tacrolimus (FK506)]	55.9 ± 45	112	50.6 ± 16	85.4	99.2 ± 6.4	92	83.4 ± 4.2	85.9 ± 20	166 ± 19
Cc1ccc(Cl)c(Nc2ccccc2C(=O)[O-])c1Cl.[Na+] [Meclofenamate Sodium]	111 ± 10	158	100 ± 5.1	103	122 ± 5	121	92.1 ± 4.6	97.8 ± 9.9	144 ± 2.2
Cl.NC(N)=NC(=O)c1nc(Cl)c(N)nc1N.O.O [Amiloride HCl dihydrate]	99.2 ± 7.3	102	121 ± 1.5	89.4	102 ± 8.4	115	96.35 ± 0.8	86 ± 16	114 ± 8.2
CCCC(=O)Nc1ccc(OCC(O)CNC(C)C)c(C(C)=O)c1.Cl (stereo unspecified) [Acebutolol HCl]	125 ± 5.8	123	102 ± 22	106	76.3 ± 3.2	156	97.1 ± 7	98.7 ± 8.9	131.6 ± 0.063
COS(=O)(=O)[O-].C[N+]1(C)CCC(=C(c2ccccc2)c2ccccc2)CC1 [Diphemanil Methylsulfate]	101 ± 3	121	97.8 ± 12	109	119 ± 5.8	84.7	94.5 ± 13	96.7 ± 19	161.9 ± 0.26
CC12CCC(O)CC1=CCC1C2CCC2(C)C(n3cnc4ccccc43)=CCC12 (stereo unspecified)	119 ± 15	58.2	54.3 ± 41	76.2	103 ± 7.5	96.3	83.2 ± 4.1	118 ± 18	93.6 ± 13
CC(Nc1ncnc2nc[nH]c12)c1cc2cccc(Cl)c2c(=O)n1-c1ccccc1 (stereo unspecified)	91.5 ± 1.5	53.1	71.9 ± 26	66.4	45.8 ± 4.9	81.8	67.3 ± 1.7	51.1 ± 15	95.3 ± 2.1
CCCNC(=O)NS(=O)(=O)c1ccc(Cl)cc1 [Chlorpropamide]	121 ± 28	113	73.9 ± 18	82.9	81.8 ± 25	105	92.5 ± 5.9	99.5 ± 14	104 ± 4.6
CC1CCc2cc(F)cc3c(=O)c(C(=O)O)cn1c23 (stereo unspecified) [Flumequine]	92.8 ± 10	156	93.1 ± 7.6	118	117 ± 6.8	138	107 ± 5.8	98.4 ± 4.2	135 ± 15
COC(=O)C=CC(=O)OC [Dimethyl Fumarate]	126 ± 22	129	104 ± 5.7	95.4	70.4 ± 15	113	94.6 ± 3.6	134 ± 30	128 ± 18
CCN1CCN(C(=O)NC(C(=O)NC2C(=O)N3C2SC(C)(C)C3C(=O)[O-])c2ccccc2)C(=O)C1=O.[Na+] (stereo unspecified) [Piperacillin Sodium]	109 ± 7.5	91.8	76.1 ± 26	92.6	88.4 ± 1.3	111	108 ± 17	105 ± 18	152 ± 15
CN1CCN(C2=c3ccccc3=Nc3ccc(Cl)cc3N2)CC1 [Clozapine]	95.4 ± 14	130	101 ± 11	87.2	106 ± 1.6	123	83.6 ± 11	85.298 ± 0.078	122 ± 15
CC(C)NCC(O)COc1ccc(CCOCC2CC2)cc1.Cl (stereo unspecified) [Betaxolol HCl]	132 ± 2.2	134	107 ± 34	107	87 ± 6.8	149	74.2 ± 1.6	101 ± 15	117 ± 1.3
CON=C(C(=O)NC1C(=O)N2C(C(=O)O)=C(CSC(=O)c3ccco3)CSC12)c1csc(N)n1.Cl (stereo unspecified) [Ceftiofur HCl]	90.2 ± 12	132	95.9 ± 8.5	100	56.9 ± 2.3	103	103 ± 12	104 ± 10	111 ± 14
CC(C)(C)C(=O)C(Oc1ccc(Cl)cc1)n1ccnc1 (stereo unspecified) [Climbazole]	152 ± 37	115	89.7 ± 16	98.8	86.4 ± 8.3	131	96 ± 10	121 ± 6.3	120 ± 8.6
COc1cc(C=CC(=O)CC(=O)C=Cc2ccc(O)c(OC)c2)ccc1O [Curcumin]	94.5 ± 54	135	69.3 ± 40	51	98.4 ± 44	110	127 ± 22	145 ± 53	197 ± 9.6
